Consider 14 molecules from PubChem BioAssay (NCI).

This is part of a sample that, as a whole, favours compounds with a hit. Of some 83,000 tested, about 20% had one in any assay.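 Interpretation: 100, growth as untreated; towards 0, rising growth inhibition; 0, no net growth; 0 to -100, cell death. Compounds scoring below 10 were considered active.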 Values without a mark were called inactive. Calls of active or inactive are those of the source.

What all share (assay): NCI-60 one-dose screen, 48 h (100 = growth as untreated, 0 = no growth, -100 = all killed)
Holding throughout (settings): 10 µM unless noted

The test system of experiment [1] is HCT-15 colon.
Experiment [2] has as its system HT29 colon.
The subject of experiment [3] is SNB-75 CNS.
Experiment [4] concerns SNB-19 CNS.
Experiment [5] has as its system U251 CNS.
Experiment [6] deals with PC-3 prostate.
Experiment [7] relates to SK-MEL-5 melanoma.
The test system of experiment [8] is UACC-62 melanoma.
In experiment [9] the test system is LOX IMVI melanoma.
The test system of experiment [10] is SK-MEL-28 melanoma.
The subject of experiment [11] is SK-MEL-2 melanoma.
In experiment [12] the test system is EKVX NSCLC.
Experiment [13] relates to SN12C renal.
Experiment [14] concerns UO-31 renal.
In experiment [15] the test system is TK-10 renal.
For experiment [16], the system named is ACHN renal.
The subject of experiment [17] is CAKI-1 renal.
Experiment [18] deals with A498 renal.
Experiment [19] has as its system CCRF-CEM leukemia.
Experiment [20] concerns MOLT-4 leukemia.

Turning to `COC(=O)c1ccc(C)cc1`, the growth is 105% in [1]; 98.6% in experiment [2]; 89.2% in [3]; 115% in experiment [4]; 94.9% in experiment [5]; 97.5% in experiment [6]. Besides, the growth is 103% in [7]; 106% in experiment [8]; 99.5% in experiment [9]; 113% in experiment [10]; 106% in experiment [11]; 98.3% in [12]. Also, the growth in experiment [13] was 107%; in experiment [14] it was 101%; in experiment [15], -16.3% (active); in experiment [16], 116%; in experiment [17], 97%; in [18] it was 79.9%. The growth in experiment [19] was 101%; in experiment [20] it was 103%.
For the molecule `C=C1C(=O)O[C@H]2[C@H]1CC/C(COC(=O)NCCc1ccc(Br)cc1)=C\CC[C@@]1(C)O[C@@H]21`, the growth is 1.58% (active) in experiment [1]; -46.7% (active) in [2]; 56.8% in [3]; 40.9% in experiment [4]; 41.2% in experiment [5]; 36.4% in experiment [6]. For the same molecule, the growth in [7] is 64%; in experiment [8] it was -54.3% (active); in experiment [9], -68.2% (active); in [10], 30.6%; in experiment [11], 57.8%; in experiment [12], 57.3%. Also, the growth is 16.8% in experiment [13]; -20.5% (active) in [14]; 25.9% in [15]; -60.1% (active) in experiment [16]; 22.6% in [17]; 79.1% in experiment [18]. Further, the values for the growth in [19] and in experiment [20] were 4% (active) and -19.1% (active), respectively.
On to `COc1ncc(-c2ccc3ncnc(Nc4cccc(Cl)c4)c3c2)cc1NS(=O)(=O)CCN1CCOCC1`, for which the growth in experiment [1] was 6.62% (active); in experiment [2], 10.1%; in experiment [3], -19.2% (active); in experiment [4] it was 21.2%; in experiment [5], 28.3%; in experiment [6] it was 12.4%. The growth is -19.6% (active) in experiment [7]; -21.4% (active) in [8]; 1.29% (active) in experiment [9]; -4.89% (active) in experiment [10]; -1.15% (active) in experiment [11]; -20.7% (active) in [12]. Further, the growth in experiment [13] was 10.1%; in [14], -8.52% (active); in experiment [15], -19.6% (active); in [16], 7.46% (active); in experiment [17] it was 1.1% (active); in experiment [18], -35.9% (active). For the same molecule, the growth in experiment [19] was 22.5%; in [20], 2.58% (active).
With `CCCCOc1nc2c(C)cccc2cc1C1CNC(=O)c2ccccc2N1` (stereo unspecified), the growth in [1] is 43.4%; in experiment [2] it was 61.4%; in experiment [3], 56.6%; in experiment [4], 47%; in experiment [5], 63.7%; in experiment [6], 40.1%. For the same molecule, the growth was 43.4% in [7]; 29.1% in [8]; 60.8% in experiment [9]; 66.4% in experiment [10]; 62.8% in [11]; 61.9% in experiment [12]. Also, the growth in experiment [13] was 70.9%; in experiment [14] it was 67.8%; in [15], 98.7%; in experiment [16], 66.3%; in [17], 52.1%; in experiment [18], 55.3%. Also, the growth in experiment [19] is 34.3%; in experiment [20], 39%.
As to `Cc1ccc2nc(-c3c(N)n[nH]c3CCCO)[nH]c(=O)c2c1`, the growth is 106% in [1]; 104% in experiment [2]; 91% in experiment [3]; 106% in experiment [4]; 105% in experiment [5]; 92.3% in experiment [6]. Moreover, the growth in experiment [7] was 105%; in [8], 100%; in experiment [9] it was 101%; in [10], 115%; in [11] it was 108%; in [12] it was 103%. Moreover, the growth was 104% in experiment [13]; 63.9% in experiment [14]; 109% in experiment [15]; 115% in [16]; 112% in experiment [17]; 100% in [18]. In addition, the growth in [19] was 91.8%; in [20], 95.7%.
For `CC1(C)OC2COC3(C(=O)O)OC(C)(C)OC3C2O1` (stereo unspecified), the growth in [1] was 98.8%; in experiment [2], 99.8%; in experiment [3] it was 87.2%; in experiment [4], 92.1%; in experiment [5], 102%; in experiment [6], 100%. Besides, the growth was 102% in experiment [7]; 97.7% in experiment [8]; 95.6% in [9]; 107% in [10]; 93.1% in [11]; 97% in [12]. Further, the growth is 91.4% in experiment [13]; 92.3% in experiment [14]; 94.7% in experiment [15]; 94.4% in [16]; 103% in experiment [17]; 91.7% in experiment [18]. Moreover, the growth in experiment [19] is 128%; in experiment [20], 104%.
As to `COc1ccc2c(c1)NC(=O)CN2c1nc(C)nc2ccccc12`, the growth was 9.21% (active) in experiment [1]; 3.4% (active) in experiment [2]; 41.8% in [3]; 34.4% in [4]; 16.2% in experiment [5]; 15.1% in experiment [6]. For the same molecule, the growth in experiment [7] is -34.8% (active); in experiment [8], 35.7%; in experiment [9], 22%; in experiment [10], 59%; in [11], 23.5%; in [12] it was 30.1%. Moreover, the growth in experiment [13] was 24.7%; in experiment [14] it was 26.8%; in experiment [15], 14.8%; in [16], 26.9%; in [17] it was 29.3%; in [18] it was -4.89% (active). The growth in experiment [19] is 37.2%; in experiment [20] it was 23.7%.
`COc1ccc(/C(=N/O)c2cc(OC)c(OC)c(OC)c2)c(OC)c1N`: the growth in experiment [1] is 24.5%; in experiment [2], 13.7%; in [3] it was 8.03% (active); in experiment [4], 45.2%; in [5], 27.5%; in experiment [6] it was 19.2%. Further, the growth is 14.4% in [7]; 31.7% in [8]; 45% in [9]; 59.2% in [10]; 36.5% in [11]; 47.4% in experiment [12]. For the same molecule, the growth in [13] was 52.8%; in experiment [14] it was 49.3%; in experiment [15], 35.3%; in experiment [16], 43.3%; in experiment [17], 23.9%; in [18], -4.33% (active). Also, the growth in experiment [19] was 22.3%; in [20], 27.8%.
For the molecule `COc1cc(Br)c(OC)cc1Br`, the growth in experiment [1] is 103%; in [2] it was 96.4%; in [3] it was 90.4%; in experiment [4] it was 108%; in experiment [5] it was 98.9%; in [6], 91.2%. Also, the growth is 98.4% in experiment [7]; 94.8% in experiment [8]; 90% in [9]; 105% in [10]; 101% in experiment [11]; 76% in experiment [12]. Besides, the growth in experiment [13] is 110%; in experiment [14] it was 60.4%; in [15], 140%; in experiment [16], 92.4%; in experiment [17] it was 85.2%; in experiment [18] it was 88.7%. Also, the growth in experiment [19] is 116%; in experiment [20], 98.3%.
On to `CCN(CC)S(=O)(=O)c1ccc2[nH]c(=O)cc(C(=O)Nc3ccc(OC)cc3OC)c2c1`, for which the growth was 106% in experiment [1]; 126% in experiment [2]; 110% in experiment [3]; 104% in [4]; 108% in experiment [5]; 105% in [6]. In addition, the growth in experiment [7] was 111%; in experiment [8], 103%; in experiment [9], 106%; in experiment [10], 123%; in experiment [11], 88.8%; in [12], 166%. The growth in experiment [13] is 108%; in [14] it was 108%; in [15], 115%; in experiment [16] it was 103%; in experiment [17], 120%; in [18], 146%. Further, the growth in experiment [20] is 99.7%.
As for `C#CCN1C(=O)/C(=c2\sc3n(c2=O)C2C(NN=3)N(CC)C(=O)N2CC)c2ccccc21` (stereo unspecified), the growth was 16% in experiment [1]; 7.7% (active) in [2]; -25.2% (active) in [3]; 28% in experiment [4]; 11.2% in experiment [5]; 22.7% in [6]. Also, the growth was 12.4% in [7]; 25.2% in experiment [8]; 27.1% in [9]; 43.4% in [10]; 45.1% in experiment [11]; 64.9% in [12]. The growth was 32.4% in experiment [13]; 40.1% in [14]; 39.7% in experiment [15]; 19.8% in [16]; 23.5% in [17]; -33.8% (active) in [18]. The growth in [20] is 20.9%.
Take `CCN(CC)CCC(=O)c1cccc2ccccc12`: the growth in experiment [1] is 102%; in [2], 110%; in [3], 101%; in [4], 102%; in experiment [5] it was 104%; in experiment [6], 95.3%. Further, the growth in experiment [7] is 114%; in experiment [8], 97%; in experiment [9], 94.3%; in [10], 111%; in experiment [11] it was 114%; in experiment [12], 100%. Besides, the growth in experiment [13] is 102%; in [14], 87.6%; in [15] it was 109%; in [16] it was 98.8%; in experiment [17], 90.7%; in experiment [18], 101%. Besides, the growth in experiment [19] is 100%; in experiment [20], 102%.
Take `COc1cc(-n2nc(C(=O)Nc3ccc(C(=O)O)cc3)nc2-c2ccccc2)cc(OC)c1OC`: the growth in [1] was 89.3%; in [2] it was 103%; in [3], 94.1%; in experiment [4] it was 91.9%; in [5], 102%; in experiment [6] it was 71.3%. Further, the growth in experiment [7] is 107%; in experiment [8] it was 95.1%; in [9] it was 101%; in [10], 115%; in [11], 106%; in experiment [12] it was 53%. For the same molecule, the growth was 82.1% in experiment [13]; 58.6% in experiment [14]; 79.1% in experiment [15]; 36.1% in experiment [16]; 52.2% in [17]; 62.9% in [18]. Also, the growth in [20] was 95.8%.
Turning to `COc1ncc(-c2ccc3ncnc(Nc4cccc(Cl)c4)c3c2)cc1N(S(C)(=O)=O)S(C)(=O)=O`, the growth is 54.9% in [1]; 53% in experiment [2]; 41.1% in experiment [3]; 72.8% in experiment [4]; 82.1% in experiment [5]; 52.1% in experiment [6]. The growth in experiment [7] was 73.6%; in [8], 58.1%; in experiment [9], 63.7%; in experiment [10], 72.8%; in experiment [11], 77.4%; in [12] it was 30%. Also, the growth in [13] was 64.5%; in [14], 25.9%; in experiment [15], 5.88% (active); in experiment [16], 22%; in [17], 26.8%; in [18], 49.6%. In addition, in experiment [20], the growth is 69.9%.
